# TGFb inhibitor: qHTS for Inhibitors of TGF-b; 410,000 compounds, 1.2% hits; Potency, µM (titrated, usually from 46.1 µM), for the others: top-dose activity, negative = inhibition, hits mostly inhibitors; AID 588855, 2011; HepG2 CAGA-GFP TGF-b/SMAD3 reporter, GFP fluorescence, 18 h; TGF-beta stimulated, 500 pg/mL final; also: % is scaled to controls: 0 for no effect and ±100 for the full control effect; nearly all actives have a fitted effect of over 65% in size
#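 HEPG2 CAGA-GFP cells (1000/well, DMEM with 1% FBS) were pre-incubated 2 h at 37 degrees C, given compound by pin tool, then stimulated with TGF-beta at 500 pg/mL final for 18 h before per-cell GFP fluorescence imaging.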
# HepG2 viability: qHTS for Inhibitors of TGF-b: Cytotox Counterscreen. HepG2 CAGA-GFP viability, ATP luminescence, 18 h. 410,000 compounds, 0.76% hits. AID 588856, 2011. Potency, µM (series often up to 46.1 µM), for inactives: top-dose activity change, negative = cytotoxicity, most hits filed as cytotoxic
#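 CellTiter-Glo luminescence gave cytotoxicity after 18 hours at 37 degrees C. The cells were HepG2 CAGA-GFP in 1% FBS DMEM, stimulated with 500 pg/mL TGF-beta after compound addition. %Activity was normalised to no-cell wells (complete cell-killing) and DMSO (no toxicity), and curves were fitted and classified.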
# HT1080 IDH1KD tx: qHTS for induction of synthetic lethality in tumor cells producing 2HG: qHTS for the HT-1080-IDH1KD cell line | 360,000 compounds, 2% hits | HT-1080 IDH1 knockdown viability, ATP luminescence, 48 h | AID 686971, 2013 | Potency, µM (doses to about 46.1 µM), inactives show at the highest dose activity, negative = toxicity, hits mostly cytotoxic;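 also: 0% = DMSO wells and -100% = cell-free medium wells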
#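 IDH1KD HT-1080 cells, 750/well, RPMI + 5% FBS; compound pinned after 2 h settling; 48 h, 37 °C; CellTiter-Glo luminescence; % activity normalised to DMSO and no-cell wells; curves fitted, classed by r2 and efficacy.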
# KB-3-1 cytotox: qHTS assay for MDR1-selective chemotherapeutics: Primary screen using the parental adenocarcinoma cell KB-3-1. KB-3-1 viability, CellTiter-Glo ATP luminescence, 72 h. Potency, µM (doses to about 46.1 µM), hits mostly cytotoxic. 400,000 compounds, 1.4% hits. AID 1347075, 2019; also: % is scaled to controls: 0 for no effect and ±100 for the full control effect; nearly all actives have a fitted effect of over 60% in size
#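 Using CellTiter-Glo luminescence, growth of non-resistant KB-3-1 adenocarcinoma cells is assessed 72 h after pin-tool compound addition at 37 °C. Normalized responses across the concentration series yield fitted curves.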
# KB-V1 cytotox: qHTS assay for MDR1-selective chemotherapeutics: Primary screen using the drug-selected MDR subline cells KB-V1 | KB-V1 MDR cells viability, CellTiter-Glo, 72 h | Potency, µM (doses to about 46.1 µM), most hits filed as cytotoxic | 400,000 compounds, 3.4% hits; also: % is scaled to controls: 0 for no effect and ±100 for the full control effect; nearly all actives have a fitted effect of over 60% in size
#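 Compound-treated KB-V1 multidrug-resistant cells, 72 h, 37 degrees C; viability by CellTiter-Glo. Fitted qHTS curves give the values.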
# HT1080-NT tox: qHTS for induction of synthetic lethality in tumor cells producing 2HG: qHTS for the HT-1080-NT fibrosarcoma cell line; HT-1080-NT fibrosarcoma viability, CellTiter-Glo ATP luminescence, 48 h; Potency, µM (series often up to 46.1 µM), inactives show at the top dose activity, negative = less viability, usual class: cytotoxic; 360,000 compounds, 1.6% hits;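 also: NT is the 2HG producing partner of a matched IDH1 knockdown line; 0% = DMSO-treated cells and -100% = media-only wells without cells; nearly all actives have a fitted effect of over 55% in size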
#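 HT-1080-NT; 750 cells/well; 5% FBS RPMI; 48 h compound, 37 degrees C; CellTiter-Glo luminescence; curve fitting and curve-class assignment.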
# Numbers without * were called inactive; i = inactive; ? = inconclusive; nt = no result shown. Most compounds without a hit are left out; they make up all but 6.6% or so of the library. Calls follow the shape of the dose curve; as a rule, active = well fitted curve in the direction sought with a large enough effect; inconclusive = small, poorly fitted or top-dose-only effect, or another doubt; inactive = no such curve, though single readings can be large; an effect the other way counts as inactive or inconclusive. Potency is read from the fitted curve at half-maximal effect.
SMILES,TGFb inhibitor,HepG2 viability,HT1080 IDH1KD tx,KB-3-1 cytotox,KB-V1 cytotox,HT1080-NT tox
Cc1nc(C)c(-c2csc(Nc3ccc(N)cc3)n2)s1,-10.5%,-20.9%,-6.2%,i,i,-20.3%
Cn1c(N)c(C(=O)COC(=O)c2ccc(Br)o2)c(=O)n(C)c1=O,-2.4%,-12.0%,1.0%,i,i,5.6%
O=c1oc2ccccc2c(O)c1/C=N/c1ncccn1,-0.8%,-10.6%,-24.6%,i,i,0.0%
CC1(C)Oc2c(ccc(O)c2CN2CCOCC2)C2=C1CCCC2,0.0%,-11.5%,23.6%,i,18.4µM*,17.5%
C=CC[n+]1ccc(/C=C2\C=Cc3cc(C)ccc3N2CC)c2ccccc21,2.82µM*,-47.1%,4.11µM*,8.2µM*,i,5.8µM*
O=C(Nc1ccccc1SC(=O)c1ccccc1)c1ccccc1,-23.3%,-31.3%,-11.7%,i,i,2.8%
CCc1nc(SCC(=O)NCCc2ccccc2)c2oc3ccccc3c2n1,16.0%,-1.9%,6.8%,i,18.4µM*,6.5%
COc1ccc2nc(NC(=O)c3nc(S(=O)(=O)Cc4ccccc4)ncc3Cl)sc2c1,7.94µM*,10µM*,nt,nt,nt,nt
COc1ccc(Cc2nnc(N/N=C/c3ccc(O)cc3)[nH]c2=O)cc1OC,?,-5.8%,?,0.581µM*,?,?
Cc1cc(C(=O)CSc2nc3ccc(Cl)cc3[nH]2)c(C)n1Cc1ccco1,?,-5.0%,-16.6%,i,20.6µM*,-12.4%
COc1ccccc1Cn1c(=S)[nH]c2cc(C(=O)NCCCN3CCOCC3)ccc2c1=O,-1.3%,-21.4%,?,?,i,16.4µM*
CC1CCN(c2ccc(C(=O)NCCc3ccccc3)cn2)CC1,-15.0%,-3.7%,-3.3%,i,13µM*,0.1%
Cc1ccc(N(Cc2cccs2)C(=O)c2ccco2)cc1,-0.2%,-12.3%,nt,nt,nt,nt
N#C/C(=C\c1ccccc1[N+](=O)[O-])C(=O)NC1CCCCC1,-7.2%,-2.3%,18.4µM*,?,i,?
Cn1cc([N+](=O)[O-])c(C(=O)Nc2ccc(C(=O)N3CCCCC3)cc2)n1,?,8.91µM*,23.1µM*,23.1µM*,?,?
Cc1nc2ccccn2c1C(=O)CSc1ccc(Cl)cc1Cl,0.4%,-13.1%,3.7%,i,?,-5.4%
CC1(C)Cc2nc3sc4c(=O)n(CC(=O)NCc5ccccc5)cnc4c3cc2CO1,14.9%,4.4%,3.55µM*,2.59µM*,3.66µM*,8.91µM*
CCOC(=O)C1CCCN(CC(O)COc2ccc(OC)cc2C(C)(C)C)C1 (centres undefined),?,-23.2%,3.9%,i,i,5.5%
Cn1nc(-c2ccc(C(=O)Nc3ccc(F)cc3)cc2)c2ccccc2c1=O,-29.6%,-12.4%,-0.5%,i,?,0.5%
Cc1nc(SCC(=O)N2CCCc3ccccc32)c2oc3ccccc3c2n1,-16.3%,-48.8%,7.7%,i,20.6µM*,-2.3%
O=C(CSc1ccc(-c2ccccc2)nn1)N1CCN(c2ccccc2)CC1,?,-38.5%,17.9%,i,i,10.7%
Cc1ccc2nc(CSc3nnc(-c4ccco4)n3-c3ccccc3)cc(=O)n2c1,10.4%,-9.9%,-9.3%,i,10.3µM*,-0.7%
CC(=O)CC1OC(=O)C(Br)=C1NCc1ccccc1 (centres undefined),10µM*,7.94µM*,0.891µM*,i,i,3.55µM*
CCOC(=O)CNc1nc(C(C)(C)C)nc2c1nnn2Cc1ccccc1Cl,-7.1%,-22.4%,-20.2%,?,5.8µM*,-1.9%
COc1cc(C(=O)OCC(=O)NC2CCCC2)cc(NC(=O)c2ccco2)c1OC,21.6%,-6.7%,12.7%,i,4.61µM*,4.8%
SMILES,TGFb inhibitor,HepG2 viability,HT1080 IDH1KD tx,KB-3-1 cytotox,KB-V1 cytotox,HT1080-NT tox
NC(COCc1ccccc1)c1csc(Nc2ccccn2)n1 (centres undefined),-5.0%,-27.6%,-5.2%,i,i,3.6%
COc1cc(C2Sc3ccccc3NC3=C2C(=O)OC3)cc(OC)c1OC (centres undefined),-3.9%,-6.9%,?,23.1µM*,i,-3.0%
COC(=O)c1ccc(-n2c(/C=C\c3cccc(Br)c3)nc3ccccc3c2=O)cc1,-20.8%,-28.5%,nt,13µM*,?,nt
COc1ccc(N(CC(=O)NCC2CCCO2)S(=O)(=O)c2ccc(C)cc2)cc1OC (centres undefined),13.9%,-1.3%,-2.8%,i,20.6µM*,-4.9%
CCCCc1ccc(NC(=O)CSc2nc(=O)n(CCN3CCOCC3)c3c2CCC3)cc1,0.0%,6.0%,2.7%,i,i,5.8%
Cc1c(C(=O)NC(C)C)c(-c2ccccc2)nn1-c1ccccc1,-0.6%,-2.4%,0.9%,i,20.6µM*,7.9%
CCn1c(SCC(=O)Nc2nc3ccc(OC)cc3s2)nc2c1c(=O)n(C)c(=O)n2C,-15.8%,-11.0%,?,i,2.06µM*,0.7%
CNc1cc(Cl)nc(SC)n1,-8.4%,1.8%,2.0%,i,?,-0.2%
Nc1cc(=O)[nH]c(SCCNS(=O)(=O)c2ccccc2)n1,3.1%,23.6%,1.6%,i,i,4.5%
COc1cc(-c2n[nH]c(=S)n2-c2cc(C(F)(F)F)ccc2Cl)cc(OC)c1OC,-1.1%,-9.1%,2.9%,i,13µM*,2.9%
CCc1ccccc1NC(=O)Cn1c(=O)nc(-c2ccccc2)c2ccccc21,4.1%,-2.7%,nt,nt,nt,nt
O=S1(=O)CCOCCCN1Cc1cccc(Cl)c1,0.8%,2.2%,nt,i,i,nt
CC(=O)/C=C\c1ccccc1OC(=O)c1cc2ccccc2oc1=O,13.3%,-1.2%,4.2%,i,i,0.2%
CSc1ccc(CN(C)C(=O)CNC(=O)CNS(=O)(=O)c2ccc(C)c(C)c2)cc1,2.5%,1.8%,-17.9%,i,i,-26.7%
CC(=O)c1c(C)[nH]c(C(=O)OCc2cccc(C)c2)c1C,-26.5%,-19.5%,-20.9%,?,?,-11.2%
COC(=O)c1ccc2nc(-c3ccc(F)cc3)c(Cc3ccccc3OC)n2c1,nt,nt,9.4%,i,i,12.6%
c1ccc(N2CCN(c3c4c(nc5ncnn35)CCC4)CC2)cc1,20.8%,-4.5%,1.0%,i,2.91µM*,6.8%

# From PubChem
